In PubChem BioAssay AID1224858 (National Center for Advancing Translational Sciences (NCATS), 2016):
Records with an inconclusive call do not appear. Values without a mark were called inactive. The source made the active and inactive calls. The call rests on the fitted dose curve; in most records, active means well fitted inhibition curve with a large enough effect; inconclusive means small, poorly fitted or top-dose-only effect; inactive means no such curve, though single readings can be large or run the other way.

Assay: Confirmation assay for measurement of the activity of small molecule inhibitors on Zika virus induced Caspase-3 activity in human astrocytes
Conditions: ZIKV-induced caspase-3/7 luminescence, 6 h; series mostly up to 46.1 µM; activity, negative = inhibition: at the top concentration
From the text: National Center for Advancing Translational Sciences [NCATS] Johns Hopkins University School of Medicine Florida State University Assay Overview: Increase in the Caspase-3 activity indicates an activation of apoptosis cell death pathway caused by Zika virus infection in certain types of neuronal cells including human neural progenitor cells (hNPCs), astrocytes, and astrocytoma cell line (SNB-19). This cell-based caspase-3 activity assay measures the increased caspase-3 activity in the human astrocytes after a 6-hour Zika virus infection with a luminescence readout. A decrease in the luminescence signal in this assay by small molecule treatment indicates an inhibitory effect of that small molecule on the Zika virus induced caspase-3 activity that may correlate with its effect on reduction of Zika virus caused cell death.
Assay Protocol Summary: The medium for astrocytes contains AM basal medium (ScienCell, Cat.# 1801), AGS (ScienCell, Cat.# 1801), 10% FBS, and 1% Pen/Strep. A Caspase-Glo 3/7 assay kit (catalog number G8092; Promega, Madison, WI) was used to detect caspase-3 activity induced by Zika virus infection in human cells. The reagent mixture was reconstituted as described in the protocol from the manufacturer. Polystyrene tissue culture treated and PDL coated white plates were obtained from Greiner Bio-One (Monroe, NC). Cells were seeded in 384- or 1536-well assay plates and cultured at 37 C with 5% CO2 for 16 to 20 hours. The typical cell seeding density in the 1536-well plate assay is 350 cells/well in 3 ul medium for astrocytes in tissue culture treated plates. Compounds were added to cells and incubated for one hour before addition of ZIKV solution to cells (2 FFU/cell). After incubation at 37 C with 5% CO2 for 6 hours, the reagent mixture of Caspase-Glo 3/7 assay kit was added to each well, followed by incubation at room temperature for 30 minutes. The luminescence intensity of the assay plates was measured using a ViewLux plate reader (PerkinElmer). Data were normalized by using the cell-containing wells without ZIKV as a negative control (0% induction of caspase 3/7 activity) and wells containing ZIKV infected cells (Caspase-3 activity induced) as a positive control (100% induction of caspase 3 activity). The percentage inhibitions of the increased Caspase-3 activity by small molecule inhibitors were then calculated.

Row | Compound | activity, negative = inhibition [%] | Potency
1 | COP(=S)(OC)SCN1C(=O)c2ccccc2C1=O | 11.5 | 
2 | O=C1CCC[C@@H]2[C@H]3CCCN4CCC[C@@H](CN12)[C@@H]34 | -2.18 | 
3 | O=c1c2ccccc2[se]n1-c1ccccc1 |  | 7.74 µM (active)
4 | O=C1C=CC[C@@H]2[C@H]3CCCN4CCC[C@@H](CN12)[C@@H]34 | 6.06 | 
5 | CC(C)N[C@@H]1CCn2c(=O)[nH]c3cccc(c32)[C@@H]1O | -6.93 | 
6 | O=C(Nc1ccc(Br)cc1)c1cc(Br)cc(Br)c1O |  | 6.15 µM (active)
7 | CC(C)[N+](C)(CCC(C(N)=O)(c1ccccc1)c1ccccc1)C(C)C | 3.8 | 
8 | CC(O)CN1CCN(CC(=O)[O-])CCN(CC(=O)[O-])CCN(CC(=O)[O-])CC1.[Gd+3] (stereo not drawn) | 16.8 | 
9 | Oc1ccc([C@H]2CNCc3c2ccc(O)c3O)cc1O | -21.6 | 
10 | O=S(=O)(CC1CS1)c1ccc(Oc2ccccc2)cc1 (stereo not drawn) | -16.3 | 
11 | CC(C)[C@H]1C(=O)N[C@H](CO)Cc2c[nH]c3cccc(c23)N1C | -6.86 | 
12 | Cc1ccc([N+](=O)[O-])[c]2c1[O][Hg]2 |  | 7.74 µM (active)
13 | COC1(CS(=O)c2ccccc2)CCN(CCc2c[nH]c3ccc(F)cc23)CC1 (stereo not drawn) | 21.6 | 
